Screens (PubChem)
DT40 TDP1 no CPT – qHTS for Inhibitors of human tyrosyl-DNA phosphodiesterase 1 (TDP1): qHTS in cells in absence of CPT; DT40 Tdp1-/- hTDP1 cells, no CPT, ATP luminescence, 48 h; Potency, µM (series often up to 46.2 µM), most hits filed as inhibitors; 420,000 tested, 15% active; AID 686978, 2013; further: nearly all actives have a fitted effect of over 55% in size
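DT40 Tdp1-/-;hTDP1 cells, no CPT (DMSO vehicle only), 400 cells/well; compounds pin-transferred; ≥48 hr, 37 °C; CellTiter-Glo 30 min RT dark, luminescence read.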
ELG1 repair inh – qHTS screen for small molecules that inhibit ELG1-dependent DNA repair in human embryonic kidney (HEK293T) cells expressing luciferase-tagged ELG1. HEK293T ELG1-luciferase reporter, luminescence, 16 h; DNA damage induced by 5-fluorouridine. Potency, µM (titrated, usually from 46.1 µM), usual class: inhibitors. 330,000 tested, 2.3% active; further: nearly all actives have a fitted effect of over 55% in size
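Step one: seed 2,000 cells per well. Step two: pin-transfer compound or DMSO alongside 5-fluorouridine. Step three: incubate 16 hr, 37 °C, 5% CO2. Step four: add ONE-Glo, wait 30 min, read luminescence.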
12-LOX inh – Primary qHTS assay for inhibitors of human arachidonate 12S-lipoxygenase (ALOX12): Round 2; purified 12hLO, xylenol orange hydroperoxide absorbance; Potency, µM (highest dose often 108 µM), most hits filed as inhibitors; 580,000 tested, 1.1% active; AID 1671190, 2021
Target sequence (P18054 whole entry, looked up): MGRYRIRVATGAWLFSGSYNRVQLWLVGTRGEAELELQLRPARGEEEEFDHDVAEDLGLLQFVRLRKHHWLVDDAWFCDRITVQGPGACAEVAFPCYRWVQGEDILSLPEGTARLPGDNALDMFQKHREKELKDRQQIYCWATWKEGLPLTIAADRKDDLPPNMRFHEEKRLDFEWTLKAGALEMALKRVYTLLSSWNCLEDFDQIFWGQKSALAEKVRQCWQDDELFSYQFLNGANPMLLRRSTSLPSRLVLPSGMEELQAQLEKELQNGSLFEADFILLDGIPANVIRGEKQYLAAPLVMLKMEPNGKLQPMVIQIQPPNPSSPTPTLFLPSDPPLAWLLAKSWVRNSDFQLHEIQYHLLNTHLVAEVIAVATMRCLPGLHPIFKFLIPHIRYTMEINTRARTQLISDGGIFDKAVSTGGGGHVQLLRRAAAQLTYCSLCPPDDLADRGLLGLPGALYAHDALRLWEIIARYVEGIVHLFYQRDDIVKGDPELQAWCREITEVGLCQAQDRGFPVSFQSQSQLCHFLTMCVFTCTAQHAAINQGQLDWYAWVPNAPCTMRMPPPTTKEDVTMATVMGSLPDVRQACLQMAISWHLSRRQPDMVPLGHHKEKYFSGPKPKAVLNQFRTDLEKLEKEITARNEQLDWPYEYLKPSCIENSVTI
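Purified human 12hLO (150 nM final) in 25 mM Hepes, 0.01% Triton X-100, pH 7.0 was preincubated 15 min at room temperature with compound. Then 40 uM arachidonic acid was added, 30 min. Hydroperoxide was read by Fe-XO absorbance ratio 573/405 nm.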
Gal4-VP16 FLuc – VP16 counterscreen qHTS for inhibitors of ROR gamma transcriptional activity; Drosophila S2 Gal4-VP16 UAS-luciferase, luminescence, 20 h; Potency, µM (top dose mostly 53.6 µM), actives largely listed as inhibitors; 310,000 tested, 3.5% active;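 further: Gal4-VP16 expression switched on by copper sulfate through the metallothionein promoter; nearly all actives have a fitted effect of over 50% in size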
DT40 TDP1 CPT – qHTS for Inhibitors of human tyrosyl-DNA phosphodiesterase 1 (TDP1): qHTS in cells in presence of CPT; AID 686979, 2013; 420,000 tested, 12% active; Potency, µM (highest dose often 46.2 µM), usual class: inhibitors; chicken DT40 Tdp1-/-;hTDP1 cells + 20 nM CPT, ATP luminescence, 48 h; further: nearly all actives have a fitted effect of over 55% in size
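Chicken DT40 Tdp1-/- cells stably complemented with human TDP1 were seeded at 400 cells/well in medium containing 20 nM camptothecin, exposed to pin-transferred compounds, and grown at 37 °C for at least 48 hr. Viability was read as ATP luminescence.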
RORg inh – qHTS for inhibitors of ROR gamma transcriptional activity. Potency, µM (top dose mostly 53.6 µM), hits mostly inhibitors. Nuclear receptor ROR-gamma (Mus musculus), P51450. 310,000 tested, 5.4% active. Drosophila S2 Gal4-RORgamma UAS-luciferase reporter, 20 h; further: nearly all actives have a fitted effect of over 60% in size
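ROR gamma transcriptional activity was tracked as Gal4-UAS luciferase output in stably transfected Drosophila Schneider cells, with compound added 1 hr before 700 uM copper sulfate induction and a 20 hr ambient-temperature incubation.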
A number is an active result; – = inactive; ? = inconclusive; · = no result given; [ ] = remark or other dose. Compounds with a hit are over-represented: about 15% of the library has one in this group of screens. The call rests on the fitted dose curve; in most records, active means well fitted curve in the direction sought with a large enough effect; inconclusive means small, poorly fitted or top-dose-only effect, or another doubt; inactive means no such curve, though single readings can be large; an effect the other way counts as inactive or inconclusive.

SMILES | DT40 TDP1 no CPT | ELG1 repair inh | 12-LOX inh | Gal4-VP16 FLuc | DT40 TDP1 CPT | RORg inh
CCOc1ccc(CN(C)CC(=O)Nc2ccccc2C(=O)NC2CC2)cc1 | ? | 15µM | – | · | ? | ·
O=c1cc(-c2ccccc2)[nH]n1-c1ccccc1 | ? | · | – | · | ? | ·
COc1ccc(-c2c(C#N)c(N)nc3c2CCc2ccccc2-3)cc1OC | 7.3µM | ? | – | – | 8.2µM | –
COc1ccc(S(=O)(=O)N(CC(=O)Nc2ccc3c(c2)OCO3)c2ccccc2OC)cc1 | 15µM | ? | – | – | 21µM | –
O=S(=O)(c1ccc2oc(=S)[nH]c2c1)N1CCCCC1 | – | – | – | – | – | –
CC(C)NC(=O)CN1C(=O)NC2(CCC(C(C)(C)C)CC2)C1=O (configuration not stated) | · | · | – | · | · | ·
COc1cc(C)nc(N(Cc2ccccc2)S(=O)(=O)c2ccc(C)cc2)n1 | 18.4µM | – | – | – | ? | ?
COc1cccc(C(C(=O)NCc2ccco2)N(C(=O)Cn2nnc3ccccc32)C2CC2)c1OC (configuration not stated) | 13µM | – | – | – | 18µM | –
COC(=O)c1ccc(-c2nc3ccc(C)cc3o2)cc1 | 8.2µM | ? | – | ? | 10µM | –
Cc1cccc(-n2c(C)nc3cc(C(=O)NCCC4=CCCCC4)ccc32)c1 | ? | · | – | · | 15µM | ·
CC(C)(Oc1nn(CC2CCOCC2)c2ccccc12)C(=O)NC1CCOCC1 | · | · | – | · | · | ·
Cc1ccc(C(=O)c2ccccc2C(=O)O)c(O)c1 | – | – | – | – | – | –
O=C(O)CN(CCO)CCO | · | · | – | · | · | ·
COc1cc(NS(=O)(=O)c2ccc3c(c2)CCN3S(C)(=O)=O)cc(OC)c1 | 5.2µM | · | – | · | 18µM | ·
COc1ccc(NC(=O)C(=O)Nc2cccc3cccnc23)cc1OC | – | – | – | 2.82µM | – | 1.78µM
O=S(=O)(Nc1ccc(-c2ccc(NS(=O)(=O)c3ccccc3)cc2)cc1)c1ccccc1 | 23µM | · | ? | · | ? | ·
COc1ccc(C(=O)CSc2nnc(CNc3ccc(C)cc3C)n2Cc2ccco2)cc1 | 23µM | ? | – | – | 18µM | –
C=CCn1c(N)c(-c2nc3ccccc3n2C)sc1=S | – | – | – | ? | – | –
Cc1ccc(CNC(=O)CN2C(=O)CC(c3ccc(C)c(C)c3)=Nc3ccccc32)cc1 | ? | · | – | · | ? | ·
Cc1cccc(C(=O)N2C(C(=O)NCC3CCCO3)COC23CCN(C(=O)C(C)(C)C)CC3)c1 (configuration not stated) | · | · | – | · | · | ·
COc1cc(/C=C2\C(=O)ON=C2c2ccc(Cl)cc2)ccc1O | 23µM | · | ? | · | 16µM | ·
CC1Cc2ccccc2C[N+]1(C)CC(=O)c1ccc(I)cc1 (configuration not stated) | 14µM | · | · | · | 10µM | ·
Cc1ccc(Cn2c3ccccc3c3cnn(CC(=O)N4CCCCCC4)c(=O)c32)cc1 | ? | · | – | · | ? | ·
Cc1cc(N2CCN(C(c3ccnc4ccccc34)c3nnnn3-c3c(C)cccc3C)CC2)c2ccccc2n1 (configuration not stated) | 4.61µM | · | ? | · | 6.51µM | ·
Cc1ccc(NC(=O)C(Sc2ccc(S(=O)(=O)N3CCOCC3)cn2)c2ccccc2)cc1 (configuration not stated) | · | · | – | · | · | ·
SMILES | DT40 TDP1 no CPT | ELG1 repair inh | 12-LOX inh | Gal4-VP16 FLuc | DT40 TDP1 CPT | RORg inh
O=C(Nc1cccc(-c2ccc(N3CCOCC3)nn2)c1)c1cccc(Cl)c1 | 21µM | · | – | · | – | ·
CCCOC(=O)c1cc2ccccc2[nH]1 | · | · | – | · | · | ·
Cc1cccc[n+]1CC(=O)Nc1ccc([N+](=O)[O-])cc1 | – | – | – | – | – | –
CCOC(=O)c1cc2c(nc1NC(=S)Nc1ccccc1)CC(C)(C)OC2 | – | – | – | ? | – | 2.8µM
O=C(Nc1ccccc1N1CCN(C(=O)c2ccc(Cl)cc2)CC1)c1cc(Br)ccc1Cl | 15µM | – | – | – | ? | –
COc1c(C2=CC(=O)N(C)C2=O)c2c(n1C)C(=O)c1ccccc1C2=O | 0.58µM | · | ? | 10µM | 0.52µM | ?
Cc1cc2nc(NC3=NCN(CCN4CCOCC4)CN3)nc(C)c2cc1C | · | – | · | – | · | –[10 µM]
COc1ccc(N2CCN(C(=O)COc3ccc(S(=O)(=O)N4CCOCC4)cc3C)CC2)cc1 | 23µM | – | – | – | ? | ?
FC(F)(F)c1ccc(CN2CCn3c(nnc3-c3ccncc3)C2)cc1 | · | · | –[6.33 µM] | · | · | ·
Cc1ccccc1OCCNC(=S)Nc1ccccc1 | 14.6µM | – | ? | 5.62µM | 29.1µM | 3.16µM
O=C1COc2ccc(-c3ccoc3)nc2CN1Cc1ccccc1 | · | · | – | · | · | ·
c1ccc(Nc2nc(-c3cccnc3)nc3ccccc23)cc1 | ? | · | ? | – | ? | –
Cc1ccc(C(O)CN2C3=NCCN3c3ccccc32)cc1 (configuration not stated) | 16.4µM | – | – | – | 23.1µM | –
O=C(/C=C/c1ccc(S(=O)(=O)NCc2ccco2)cc1)NCc1ccccc1Cl | 18.4µM | – | – | – | ? | ?
CCCCNC1=CC(=O)C(=O)c2ccccc21 | 21µM | – | ? | – | 8.2µM | –
COc1ccc(-c2csc(C(C)(NC(C)=O)c3ccc(OC)cc3)n2)cc1 (configuration not stated) | ? | · | ? | · | 16µM | ·
Cc1ccc(NC(=O)COC(=O)c2ccc(Cl)c(S(=O)(=O)N3CCCCCC3)c2)c(C)c1 | · | · | – | · | · | ·
Cc1nc2cc(-c3cccc(F)c3)nn2c(C)c1CCC(=O)N1CCN(c2ccccn2)CC1 | – | – | – | – | – | ?
COc1ccc(CCNC(=S)Nc2cc(C)ccc2C)cc1 | ? | – | ? | – | ? | –
O=C(Oc1ccc(/C=N/NC(=O)c2ccccn2)cc1)c1cccc(F)c1 | – | · | – | · | – | ·
CC1=NN(C(N)=S)C(=O)C1N=Nc1ccc(O)cc1 (configuration not stated) | 25.9µM | – | ? | ? | – | 3.98µM
O=C(Nc1ccc2nc(SCC(=O)N3CCc4ccccc43)sc2c1)c1ccc(Cl)cc1 | 12µM | · | – | · | 9.2µM | ·
